Sampled rows, rich in hits. Any-hit rate of the full collection: about 19%.
HT1080-NT tox = kills 2HG-producing HT-1080-NT fibrosarcoma cells | HT-1080-NT fibrosarcoma viability, CellTiter-Glo ATP luminescence, 48 h | Potency, µM (highest dose often 46.1 µM), hits mostly cytotoxic | hit rate 1.6% among 360,000 | AID 686970;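 also: NT is the 2HG producing partner of a matched IDH1 knockdown line; nearly all actives have a fitted effect of over 55% in size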
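Viability of the 2HG-overproducing fibrosarcoma line after 48 hours of compound exposure at 37 degrees C was determined by luminescence with CellTiter-Glo, and concentration-effect curves were then fitted and categorized.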
DT40 TDP1 CPT = DT40-hTDP1 cell growth loss with CPT; chicken DT40 Tdp1-/-;hTDP1 cells + 20 nM CPT, ATP luminescence, 48 h; hit rate 12% among 420,000; Potency, µM (doses to about 46.2 µM), hits mostly inhibitors; also: nearly all actives have a fitted effect of over 55% in size
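Cell growth measured by CellTiter-Glo luminescence after a minimum 48 h, 37 C compound exposure with 20 nM CPT in Tdp1-knockout DT40 cells stably expressing hTDP1, seeded 400/well; qHTS titration format.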
IL-1B inflam inh = inflammasome signaling inhibition, IL-1 beta readout; THP-1 LPS/ATP IL-1B secretion, AlphaLISA, 16 h; active compounds read low; activity change, % at 57.5 µM; hit rate 4.7% among 360,000; in the data active = activity change below about -50%; inconclusive = mostly about -30% to -49%
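Secreted IL-1B measured by AlphaLISA bead assay after 16 h compound exposure of THP-1 cells; compounds (final up to 57.5 uM) added 1 h before LPS (250 ng/mL) and ATP (1.25 mM) stimulation; lower signal means less secretion.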
ELG1 DNA repair = blocks ELG1-dependent DNA repair in HEK293T cells; HEK293T ELG1-luciferase reporter, luminescence, 16 h; DNA damage induced by 5-fluorouridine; hit rate 2.3% among 330,000; Potency, µM (series often up to 46.1 µM), hits mostly inhibitors; also: nearly all actives have a fitted effect of over 55% in size
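In this reporter screen, reduction of luminescence relative to DMSO vehicle indicated activity. Compounds and 5-fluorouridine were added together to 2,000 cells per well, incubated for 16 hr at 37 °C, then developed with ONE-Glo.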
HT1080 IDH1KD tx = toxicity to HT-1080 IDH1 knockdown cells (counter line) | hit rate 2% among 360,000 | Potency, µM (titrated, usually from 46.1 µM), usual class: cytotoxic | HT-1080 IDH1 knockdown viability, ATP luminescence, 48 h
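HT-1080-IDH1KD cells (IDH1 knocked down), 750/well in RPMI with 5% FBS, treated with compound 48 h at 37 degrees C. Viability by CellTiter-Glo luminescence, normalised to DMSO and no-cell wells; concentration-response curves classed.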
TDP1 cell noCPT = qHTS for Inhibitors of human tyrosyl-DNA phosphodiesterase 1 (TDP1): qHTS in cells in absence of CPT. hit rate 15% among 420,000. DT40 Tdp1-/- hTDP1 cells, no CPT, ATP luminescence, 48 h. AID 686978, 2013. Potency, µM (highest dose often 46.2 µM), hits mostly inhibitors; also: nearly all actives have a fitted effect of over 55% in size
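Chicken DT40 Tdp1-/- cells complemented with human TDP1, screened without camptothecin (DMSO vehicle only), 400 cells/well. Compounds pin-transferred, cells incubated at 37 °C for at least 48 hr. Growth read as ATP-dependent luminescence (CellTiter-Glo, 30 min at RT).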
Hits are given with their value; . = inactive; ? = inconclusive; / = no result shown; [ ] = remark or other dose. Unless noted, calls follow the shape of the dose curve; as a rule, active = well fitted curve in the direction sought with a large enough effect; inconclusive = small, poorly fitted or top-dose-only effect, or another doubt; inactive = no such curve, though single readings can be large; an effect the other way counts as inactive or inconclusive.

SMILES | HT1080-NT tox | DT40 TDP1 CPT | IL-1B inflam inh | ELG1 DNA repair | HT1080 IDH1KD tx | TDP1 cell noCPT
CCOc1ccccc1CNC(=O)CCCN1C(=O)CCn2nc(-c3cccn3C)cc21 | / | 18µM | / | / | / | ?
CC(O)(c1cccc(F)c1)c1nc(-c2cccc(C#N)c2)cs1 (stereo not given) | ? | ? | . | / | . | ?
O=C(C[C@@H]1C/C=C\CCC(=O)OC[C@H](Cc2ccccc2)NC1=O)N[C@@H](CO)Cc1ccccc1 | . | ? | . | . | . | ?
CCc1ccc(NC(=O)Cn2c(=O)n(CCCCC(=O)NCc3ccc4c(c3)OCO4)c(=O)c3ccccc32)cc1 | / | ? | / | / | / | .
COc1cc(=O)n2c(c1C(=O)N(C)Cc1nonc1C)CCN(Cc1cc(F)ccc1F)CC2 | / | .[9.04 µM] | / | / | / | .
COc1ccc(Nc2nc(-c3c[nH]c4ccccc34)cs2)cc1 | . | . | -78 | ? | . | .
O=S(=O)(Nc1cc(Cl)ccc1-n1cncn1)c1cc(Br)ccc1Br | ? | 26µM | -54 | 23µM | ? | 5.8µM
CCOc1ccccc1NC(=O)CN1CCC(NC(=O)c2ccccc2C)CC1 | . | 23µM | . | ? | . | 23µM
CC(C)n1c(N2CCN(C(=O)N3CCCCC3)CC2)nc2ccccc21 | . | 13µM | . | . | . | ?
COc1ccc(-c2nc3cnc(OC)nc3n(C3CC3)c2=O)cc1 | / | . | / | / | / | .
COc1cc(NC(=O)Nc2nnc(N3CCCCCC3)s2)cc(OC)c1 | / | 23µM | / | / | / | 16µM
COc1ccccc1C(=O)NC(=O)COC(=O)CCOc1cc(C)ccc1C | . | . | . | . | . | .
CCOc1ccccc1NC(=O)CSc1nc(=O)n(CCCN2CCOCC2)c2c1CCCC2 | . | . | . | . | . | .
Cc1ccc(C)c(CN2C[C@H](Sc3ccccn3)C[C@H]2C(=O)Nc2ccc3sc(C)nc3c2)c1 | / | .[9.04 µM] | / | / | / | .
CC(C)(C)OC(=O)N1Cc2ccccc2C[C@H]1C(=O)NCC(=O)NC1CCCCC1 | . | . | . | . | . | .
O=C(NCCN1CCN(c2cccc(Cl)c2)CC1)Nc1ccccc1C(F)(F)F | / | ? | / | / | / | 18µM
COC(=O)C1CC2=C(CCC2=O)N(c2ccccc2)C1=O (stereo not given) | . | . | . | / | . | .
Cc1ccc2[nH]c(C(=O)N3CCC(C(N)=O)CC3)cc2c1 | . | . | . | ? | . | .
O=C(Nc1ccc(F)cc1)C(c1ccncc1)N1CCN(c2cccc(C(F)(F)F)n2)CC1 (stereo not given) | ? | ? | . | / | ? | 21µM
COc1ccccc1Cn1c(C)c(C(=O)NCCC#N)sc1=O | . | . | . | / | ? | .
CC(=O)N1CCCc2cc(S(=O)(=O)N3CCCC(C(=O)Nc4cccc(Cl)c4C)C3)ccc21 (stereo not given) | / | 16µM | / | / | / | ?
CN(C)c1nccc(N(Cc2ccccc2)Cc2ccccc2)c1C#N | . | 18µM | . | ? | .[9.24 µM] | 29µM
COc1cc([N+](=O)[O-])ccc1NC(=O)COC(=O)c1c[nH]c(=O)[nH]c1=O | . | . | . | ? | . | .
CCN(CC)c1ccc(/C=C/c2ccc3ccc(OC)cc3[n+]2CC)cc1 | ? | 0.065µM | -83 | ? | ? | 0.18µM
Cc1cccc(-n2c(SCc3cc(=O)n4ccsc4n3)nc3ccccc32)c1 | . | 13µM | . | ? | . | 16.4µM
CC1(C)CC(=O)C(C=NCCN2CCN(C3CC(=O)N(c4ccc(Br)cc4)C3=O)CC2)=C(O)C1 (stereo not given) | . | ? | . | . | . | .

Assay outcomes deposited in PubChem BioAssay by National Center for Advancing Translational Sciences (NCATS).
